hgDAF-12 ag: H. glycines DAF-12 receptor agonists, primary screen, cell-based, luminescence, HEK293, GAL4 fusion, UAS-luciferase. Nuclear hormone receptor DAF-12 (Heterodera glycines), GAL4 fusion. HEK293 GAL4-hgDAF12 UAS-luciferase reporter, agonist luminescence; normalized to butyrate control. activation, % at 6.8 µM. 370,000 compounds, 1.8% hits. AID 687014, 2013;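 active = activation above a cutoff set at the mean of all screened compounds plus 3 SD, cut at about 10% in these data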;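 also: 0% = DMSO wells and 100% = sodium butyrate wells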
DAX1 inh-1: DAX1 (NR0B1) inhibitors on StAR promoter, primary screen, cell-based, luminescence, SF-1 (NR5A1), full-length DAX-1 | 370,000 compounds, 1.1% hits | inhibition, % at 6.8 µM | HEK293T StAR-luciferase reporter, SF-1/DAX-1 repression relief | AID 652010, 2013;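 active = inhibition above the mean over all tested compounds plus 3 SD, cut at about 3.6% in these data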;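 also: 0% = DAX-1 cells with DMSO and 100% = cells lacking DAX-1 with DMSO; higher inhibition means more luminescence from relief of DAX-1 repression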
ssDAF12 agonist: S. stercoralis DAF-12 nuclear receptor activators, primary screen, cell-based, luminescence, HEK293, GRIP1 co-expression, lit1-tk-luc; Nuclear hormone receptor DAF-12 (Strongyloides stercoralis); HEK293 ssDAF-12/GRIP1 lit1-tk-luc reporter; % of 3 µM dafachronic acid response; activation, % at 6.8 µM; 370,000 compounds, 1% hits;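 active = activation above the mean over all tested compounds plus 3 SD, cut at about 0.9% in these data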;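 also: 0% = DMSO-only wells and 100% = 3 µM delta7-dafachronic acid wells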
hcDAF-12 act: H. contortus DAF-12 nuclear receptor activators, primary screen, cell-based, luminescence, HEK293, lit1-tk-luc reporter; 370,000 compounds, 1.4% hits; AID 652067, 2013; activation, % at 6.8 µM; HEK293 hcDAF-12 lit1-tk-luc reporter; 0% DMSO, 100% Δ7-dafachronic acid;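 active = activation above the mean of all tested compounds plus 3 SD, cut at about 5.5% in these data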;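 also: 100% = response to 3 µM Δ7-dafachronic acid high control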
DAX1 inh-2: DAX1 (NR0B1) inhibitors, primary screen, cell-based, HEK293, Gal4-DAX1, luciferase luminescence. HEK293 Gal4-DAX1 luciferase reporter. inhibition, % at 6.75 µM. 340,000 compounds, 0.99% hits;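 active = inhibition above the mean over all tested compounds plus 3 SD, cut at about 4.2% in these data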;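 also: 0% = DAX1-transfected cells with DMSO and 100% = empty-vector control cells with DMSO; inhibition shows as a rise in luminescence from relieved DAX1 repression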
Target sequence (P51843 207-470 limits assumed): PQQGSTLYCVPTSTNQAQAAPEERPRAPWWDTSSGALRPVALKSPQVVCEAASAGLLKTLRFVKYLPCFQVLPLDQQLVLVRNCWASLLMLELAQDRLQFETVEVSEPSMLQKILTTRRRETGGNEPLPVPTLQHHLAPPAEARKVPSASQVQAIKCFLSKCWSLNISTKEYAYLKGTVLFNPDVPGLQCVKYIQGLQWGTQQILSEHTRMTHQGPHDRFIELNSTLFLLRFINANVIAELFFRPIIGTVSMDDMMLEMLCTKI
Starred values were filed as active, the others as inactive; / = not tested or not shown. Rows were chosen to be rich in hits. Some 4.1% of all compounds tested hit in one or more screens of this group.

SMILES	hgDAF-12 ag	DAX1 inh-1	ssDAF12 agonist	hcDAF-12 act	DAX1 inh-2
CC(C)Cc1cc(C(=O)Nc2ccc(F)cc2F)no1	12*	3.9*	-1	1	1
CSc1ccc(CN2C(=O)NC3(CCCCC3)C2=O)cc1	-2	0	-1	-2	6.8*
COc1ccc(-c2nnc(-c3cc4ccccc4oc3=O)o2)cc1	2	1	-1	1	0
NS(=O)(=O)c1ccc(NC(=S)NC(=O)C2CCCC2)cc1	-2	0	-1	5.8*	1
COc1ccc(C)cc1Nc1nc(N)c2ccccc2n1	3	0	-1	0	-3
Cc1cccc2sc(NC(=O)CCn3cccc3)nc12	12*	0	-1	0	-1
Cc1ccc(S(=O)(=O)n2ccc(-c3c(-c4ccc(F)cc4)noc3C)n2)cc1	0	-4	-1	-3	/
NC(=O)N/N=C/c1sc(N2CCCCC2)nc1-c1cccs1	12*	-2	-1	0	-2
COc1ccc(CN2C(=O)[C@]3(NCCc4c3[nH]c3ccc(OC)cc43)c3cc(F)ccc32)cc1	-1	-1	0	-3	/
O=C(O)c1ccc2c(c1)S(=O)(=O)N=C1CCCCCN12	-2	0	-1	-2	5.1*
CC(=O)N(/C=C1\SC(=S)N(c2ccccc2)C1=O)c1ccccc1	-2	0	1.9*	0	0
CCCC#C/C(CCC)=C1\c2ccccc2C(=O)N1c1ccccc1	7	1	-1	1	/
Cc1c[nH]c2cccc(-c3cccc4ccccc34)c12	2	1	-1	0	/
Cc1cc(NC(=O)COc2ccccc2C(N)=O)no1	7	3	0	1	4.8*
COc1c2c(cc3oc(=O)ccc13)OC(C)(C)C=C2	10	1	-1	4	4
CCOC(=O)C1=CCN(S(=O)(=O)c2ccc(Br)cc2)C1c1cccc(Cl)c1 (stereo unspecified)	-1	-1	-1	-1	/
O=C(CSc1nc2sc3c(c2c(=O)n1-c1ccc(Cl)cc1)CCCC3)c1ccccc1Cl	-1	0	-1	2	/
O=C(CSc1nnc(-c2cccs2)n1Cc1ccco1)Nc1ccc(OCc2ccccc2)cc1	2	-1	-1	-1	/
CC(c1ccccc1)c1nnc(N)s1 (stereo unspecified)	-1	0	-1	-1	4.7*
COc1ccc(N2CCN(CCCNC(=O)COc3ccc(F)cc3)CC2)cc1	8	-1	-1	-2	/
CCOc1ccc2cc(C#N)c(SCC(=O)N3CCOCC3)nc2c1	11*	3	0	3	3
COc1ccc(/C=N/N=C(\N)c2nonc2N)cc1OC	9	2	-1	0	3
O=C(NCC(=O)N1CCOCC1)c1ccc(Br)o1	2	3.7*	-1	-1	3
CCCCN1C(=O)/C(=C2\SC(N3CCOCC3)=NC2=O)c2ccccc21	2	0	0	5.9*	0
Cc1nn(-c2ccccc2)c(C)c1-c1ccccc1O	-3	0	-1	-2	-1
SMILES	hgDAF-12 ag	DAX1 inh-1	ssDAF12 agonist	hcDAF-12 act	DAX1 inh-2
NCCC(=O)Nc1ccc(Cl)cc1C(=O)c1ccc[nH]1	3	/	-1	0	/
N#CC1=C2SC=C(c3ccc(Br)cc3)N2CCCC1=O	11*	3.7*	-1	3	4
O=C(NCc1ccccc1)N1CCC(c2nc3ccc(Cl)cc3[nH]2)CC1	-2	1	-2	-4	/
Cc1cc2nc(C3CCCCC3)c(Cc3cccc(F)c3)n2c(C)c1Br	2	-1	1.7*	2	/
C=CCn1c(SCC(=O)N2CCCC2)nc2c([nH]c3ccccc32)c1=O	1	1	1.0*	6.3*	0
S=C(N=Nc1ccccc1)NNc1ccccc1	12*	3	0	11*	3
CN(C)[C@H]1CCN(c2cccc3c2S(=O)(=O)N(C2CC2)CCCO3)C1	-1	-1	-1	-1	/
Oc1ccccc1-c1ccn[nH]1	1	0	-2	1	0
C[C@@H]1CCCCO[C@@H](CN(C)C(=O)Nc2ccc3c(c2)OCO3)[C@@H](C)CN([C@H](C)CO)C(=O)c2cc(N(C)C)ccc2O1	0	0	-1	0	4.3*
Cc1nnc(-c2cccc(C(F)(F)F)c2)nc1N1CCOCC1	1	4.3*	-2	1	-1
CC(=O)Nc1ccc(-c2csc(-c3cccnc3)n2)cc1	11*	1	1	3	2
N#Cc1ccccc1NC(=O)COC(=O)c1cccs1	-3	0	-1	1	0
CCCCOc1ccc(C(=O)NC2CCCCN(CCC)C2=O)cc1 (stereo unspecified)	6	-1	-1	0	/
CCn1c(SCC(=O)Nc2cccc(NC(C)=O)c2)nc2c([nH]c3ccccc32)c1=O	4	-2	1.1*	1	0
CC(C)(C)C(=O)O[C@@H]1CCC[C@@]2(C(=O)N(Cc3ccccc3)c3ccccc32)[C@H]1NC(=O)CCc1ccccc1	-1	0	-1	-3	/
Cc1ccc(C(=O)Nc2ccc(Nc3ccccc3)cc2)c(Cl)c1	1	0	2.0*	-2	-1
O=C(C1CCN(c2ncnc3c2sc2cccc(F)c23)CC1)N1CCN(C(=O)C2CCCO2)CC1 (stereo unspecified)	2	-1	0	-1	/
